Vaccinia Venus – vaccinia inhibition (Venus reporter); Vaccinia virus Venus reporter expression, fluorescence; 330,000 compounds, 0.46% hits; Potency, µM (doses to about 36.5 µM), for inactives: at the highest dose activity change, negative = inhibition, actives largely listed as inhibitors; calls by dose curve; tested in A549 cells; also: potency is read from the fitted curve at half-maximal effect; nearly all actives have a fitted effect of over 30% in size
HCMV inh – blocks human cytomegalovirus replication; activity change, negative = inhibition, % at 57.5 µM; AID 1259415; HFF cells, HCMV-luciferase reporter, 72 h; active compounds read low; 410,000 compounds, 4.5% hits; in the data active = activity change below about -60%; inconclusive = no clear call, values can overlap the other calls; inactive = above about -39%
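Cell-based, HFFs, 1000 cells/well, 16 h 37C; cpds in DMSO + HCMV-luc, MOI 1 PFU/cell; 72 h 37C; OneGlo luminescence after 5 min RT; norm. to buffer vs Salinomycin 10uM.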
Vaccinia mCherry – inhibitors of vaccinia virus infection (mCherry reporter signal). Vaccinia virus mCherry reporter infection, fluorescence. Potency, µM (doses to about 36.5 µM), for the others: at the highest dose activity change, negative = inhibition, most hits filed as inhibitors. 310,000 compounds, 0.63% hits; calls by dose curve; tested in A549 cells; also: potency is read from the fitted curve at half-maximal effect; nearly all actives have a fitted effect of over 35% in size
LASV entry inh – blocks Lassa virus binding to or entry into cells. Lassa virus pseudotype entry inhibition, cell reporter. Potency, µM (series often up to 37.9 µM), inactives show at the highest dose activity change, negative = inhibition, actives largely listed as inhibitors. 300,000 compounds, 1.2% hits. AID 540256; calls by dose curve; tested in HEK293 cells; also: potency is read from the fitted curve at half-maximal effect; nearly all actives have a fitted effect of over 50% in size
Marburg entry inh – inhibitors of Marburg virus binding or cell entry; Marburg virus pseudotyped entry inhibition, cell reporter; Potency, µM (titrated, usually from 37.8 µM), inactives show at the highest dose activity change, negative = inhibition, most hits filed as inhibitors; 300,000 compounds, 1.8% hits; AID 540276; calls by dose curve; tested in HEK293 cells; also: potency is read from the fitted curve at half-maximal effect
FMDV antiviral – foot and mouth disease virus antiviral activity. 410,000 compounds, 1.2% hits. FMDV antiviral cell-based qHTS. Potency, µM (series often up to 57.9 µM), for inactives: top-dose activity change, negative = inhibition, usual class: inhibitors; calls by dose curve; tested in HEK293T cells; also: read-out not given here; potency is read from the fitted curve at half-maximal effect; nearly all actives have a fitted effect of over 45% in size
* hit, by the source's call; i = inactive; ? = inconclusive; / = no result given; ! = not active in a repeat; [ ] = remark or other dose. Sampled rows, rich in hits. Any-hit rate of the full collection: about 6.5%. % is scaled to controls: 0 for no effect and ±100 for the full control effect.

SMILES | Vaccinia Venus | HCMV inh | Vaccinia mCherry | LASV entry inh | Marburg entry inh | FMDV antiviral
Nc1ccc(/C=C/C(=O)c2ccco2)cc1 | -5% | 1 | -1% | 10% | 43% | 53%
NC(=S)N=Nc1c(O)n(Cc2ccc(F)cc2)c2ccccc12 | / | -30 | / | / | / | ?
CC(=NNC(N)=S)c1ccc2cc3c(cc2c1)OCO3 | 2µM* | 111 | ? | / | / | 12%
Cc1ccc(/C=C/C(=O)NCc2ccc3c(c2)OCO3)o1 | -3% | -62* | -16% | 1% | 7% | 27%
O=C(Cn1cncn1)NCC1Cc2cc(-c3ccsc3)cc(Cl)c2O1 (stereo unspecified) | -13% | / | -14% | / | / | 3%
COCCCNC(=O)C[C@@H]1C[C@@]2(C(=O)OC)CC(C)(C)CC=C2N(Cc2ccc3c(c2)OCO3)C1=O | 3% | -62* | -25% | / | / | 1%
CC1(C)C(=O)C=C[C@@]2(C)C1=C(O)C(=O)[C@@]1(C)C2CC[C@@]2(C)C(c3ccoc3)C[C@H]3O[C@@]321 (stereo partly specified) | ? | / | ? | / | / | 10µM*
O=C1CCN(S(=O)(=O)c2ccc(Cl)cc2)C(c2ccccc2)C1 (stereo unspecified) | / | -16 | / | / | / | /
O=C(/C=C/c1ccc(Cl)cc1Cl)Nc1cccc(S(=O)(=O)NC2=NCCC2)c1 | / | 58 | / | 15µM* | 13µM* | -36%
CN(C(=O)c1cnn(-c2ncc3c(n2)-c2ccccc2CCC3)c1C1CC1)C1CCOC1 (stereo unspecified) | -17% | / | -18% | / | / | 27%
Cc1ncc2c(c1CNC(=O)c1ccc3c(c1)OCO3)CCN(C(=O)c1cc3ccccc3n1C)C2 | 4% | / | -7% | / | / | -1%
CCOC(=O)Cc1csc(NC(=S)NC(=O)c2cc(OC)c(OC)c(OC)c2)n1 | / | 26 | / | / | / | ?
COc1ccc(NC(=O)c2ccncc2)cc1S(=O)(=O)N1CCCCC1 | -12% | -16 | -17% | / | / | 3%
CSc1nc(N(C)NC(=O)c2ccccc2)c2ccccc2n1 | ? | -23 | ? | ? | ? | -13%
COc1ccc(NC(=O)c2ccc(-c3ccccc3)cc2)cc1S(=O)(=O)N1CCOCC1 | -29% | -68* | ? | -3% | -8%[46.1 µM] | 3.5µM*
O=C1OCc2cc(NS(=O)(=O)c3cccs3)ccc21 | -5% | -63* | -12% | 28% | 1% | /
COC(=O)c1ccc2c(=O)n(C3CCCCC3)c(SCC#N)nc2c1 | / | ? | / | ? | 0.015µM* | -6%
Cc1ccc(C(=O)N2CCN(c3nc4ccccc4n3C)CC2)cc1 | / | -62* | / | / | / | ?
CO[C@@]12C[C@@H](COC(=O)c3cncc(Br)c3)CN(C)[C@H]1Cc1cn(C)c3cccc2c13 | / | / | / | / | / | -15%
CCC(=O)N1CCc2cc(S(=O)(=O)NCCC(=O)N3CCN(c4cccc(C)c4)C(C)C3)ccc21 (stereo unspecified) | / | -38 | / | / | / | ?
CCc1nn(CC(=O)N2CCN(c3ccc(OC)cc3)CC2)c(=O)c2cc3sccc3n12 | -15% | 24 | -8% | / | -2%[46.1 µM] | -18%
NC(=S)N/N=C1\CC(n2nnnc2-c2ccccc2)C2COC1O2 (stereo unspecified) | / | -68* | / | / | / | 11%
CCN(C(=O)COC(=O)CCOc1ccc(C(C)(C)C)cc1)c1c(N)n(Cc2ccccc2)c(=O)[nH]c1=O | / | -66* | / | / | / | ?
Cc1ccc(S(=O)(=O)N2C[C@H]3n4c(=O)ccc(=O)n4C[C@H](OC(=O)NCc4ccco4)[C@@]3(O)C2)cc1 | -24% | -14 | -29% | / | / | ?
CNC(=O)[C@@H]1C[C@H](Sc2nc3ccccc3[nH]2)CN1Cc1cccc(C(F)(F)F)c1 | -6% | / | -9% | / | / | -9%
SMILES | Vaccinia Venus | HCMV inh | Vaccinia mCherry | LASV entry inh | Marburg entry inh | FMDV antiviral
CC1Oc2cc3c(-c4c(O)cc(O)c5c(O)c6c(cc45)OC(C)C(C)C6=O)c(O)cc(O)c3c(O)c2C(=O)C1C (stereo unspecified) | 4µM* | / | ? | / | / | ?
CCOCCCn1c(SCC(=O)Nc2cccc(S(=O)(=O)NC3=NCCCCC3)c2)nc2ccccc2c1=O | / | -9 | / | / | / | -9%
COc1cc(=O)n2c(c1C(=O)N(C)Cc1cscn1)CCN(C(=O)c1cccc(C)c1C)CC2 | -10% | / | i | / | / | 10%
COc1cc(Cl)nn(-c2ccccc2)c1=O | -7% | -39 | -10% | -6% | ? | -1%
NC(=O)c1sc(-n2cnc3ccccc32)cc1OCc1ccccc1Br | / | / | / | 8.9µM* | / | /
Cc1cncn1CCc1nc2c3ccccc3nc(SCC(=O)Nc3ccc(F)cc3)n2n1 | 10% | -5 | -2% | 7%[46.1 µM] | / | -11%
CN(C(=O)CSc1nc2ccc(NC(=O)c3ccc(F)cc3)cc2s1)c1ccccc1 | -28% | -81* | -13% | ? | ? | ?
C/C(=N\NC(N)=S)c1ccc2c(c1)OCCO2 | ? | 31 | ? | -27% | -2% | 34%
Cc1cc2c(cc1S(=O)(=O)NCc1ccccc1)OCC(=O)N2 | -9% | -87*! | -7% | 8%[46.1 µM] | / | 7%
COc1ccc(-c2noc(-c3ccc(NCC4CCCO4)c([N+](=O)[O-])c3)n2)cc1OC (stereo unspecified) | -4% | 7 | -5% | 5%[46.1 µM] | -22%[46.1 µM] | -14%
COc1ccc(OC)c(/C=C/c2ccc3ccccc3n2)c1 | -17% | / | -23% | / | / | /
Cc1[nH]n(-c2ccccc2)c(=O)c1C=Nc1cccc2cccnc12 | ? | -63* | 13µM* | ? | 8.9µM* | -23%
CC(C)=CCC[C@H](C)C[C@@H]1Cc2[nH][nH]c(=O)c2[C@@H](c2ccc(F)cc2)O1 | -13% | 15 | 14% | / | / | -16%
O=C(COC(=O)CNC(=O)c1ccccc1)Nc1ccc(Cl)cn1 | 9% | -61* | -5% | 12%[46.1 µM] | ? | -3%
Cc1ccccc1CC1(CO)CCCN(C(=O)CCN2CCCO2)C1 (stereo unspecified) | / | 28 | / | / | / | 33%
Cc1ccc(-n2c(-c3ccccc3)c[n+]3c2CCC3)cc1 | 5% | -95* | -14% | ? | ? | ?
CCN1C/C(=C\c2cccc([N+](=O)[O-])c2)C(=O)/C(=C/c2cccc([N+](=O)[O-])c2)C1 | -7% | -100* | i | 2.5µM* | ? | 1.1µM*
CCOc1ccccc1CNC(=O)C1CCN(C(=O)N2CC(CC)Oc3ccc(C)cc32)CC1 (stereo unspecified) | -9% | 16 | -8% | ? | / | 35µM*
COc1ccc(OC)c([C@@H]2C(C#N)=C(N)Oc3cc(C)n(Cc4ccccn4)c(=O)c32)c1 | / | / | / | / | -1% | /
Cc1cccc2sc(N(CCCN(C)C)C(=O)c3ccc(S(=O)(=O)N4CCc5ccccc5C4)cc3)nc12 | -19% | -100* | ? | ? | ? | -17%
COC(=O)Nc1nc2ccccc2[nH]1 | -17% | 64 | ? | -3% | 20% | 20%
O=C(CN1CCOCCOCCOCC1)Nc1ccccc1 | -4% | 41 | i | 11% | 5% | /
COc1ccc(/C=C2\CN(Cc3ccccc3)C/C(=C\c3ccc(OC)c(O)c3)C2=O)cc1O | ? | -101* | 7.9µM* | ? | ? | -12%
N#Cc1ccc(NC(=O)COCc2cc(-c3ccco3)on2)cc1 | -10% | 0 | -20% | 3%[46.1 µM] | / | -6%
COc1cccc(OC)c1OCCNC[C@@H]1CSc2ccccc2O1 | / | / | / | / | 26µM* | /

From PubChem
